Some test systems named below: SK-MEL-2 melanoma; EKVX NSCLC; SN12C renal; UO-31 renal; TK-10 renal; ACHN renal; CAKI-1 renal; A498 renal; CCRF-CEM leukemia; MOLT-4 leukemia; SR leukemia; RPMI-8226 leukemia; OVCAR-8 ovarian; OVCAR-5 ovarian; OVCAR-4 ovarian; SK-OV-3 ovarian; IGROV1 ovarian; OVCAR-3 ovarian; HS 578T breast; NCI/ADR-RES ovarian.
Holding throughout (assay): NCI-60 one-dose screen, 48 h (100 = growth as untreated, 0 = no growth, -100 = all killed)
Holding throughout (conditions): 10 µM unless noted

The record followed here is PubChem BioAssay (NCI).

This is part of a sample that, as a whole, favours compounds with a hit. Of some 83,000 tested, about 20% had one in any assay.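 Interpretation: 100, growth as untreated; towards 0, rising growth inhibition; 0, no net growth; 0 to -100, cell death. Compounds scoring below 10 were considered active.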 A number with no mark means an inactive call. Active and inactive are the calls of the source.

For `COc1ccc(CCNc2nc3c(c(=O)n(Cc4ccc(Br)cc4)c(=O)n3C)n2C)cc1OC`, the growth in the experiment on SK-MEL-2 melanoma was 93%; in the experiment on EKVX NSCLC it was 83.7%; with SN12C renal, 91.1%; in the experiment on UO-31 renal it was 70.6%; in the experiment with TK-10 renal, 111%; in the experiment on ACHN renal it was 89.7%. For the same compound, the growth was 85.6% with CAKI-1 renal; 92.6% in the experiment on A498 renal; 99.7% in the experiment with CCRF-CEM leukemia; 88.2% in the experiment with MOLT-4 leukemia; 98.9% with SR leukemia; 78.5% in the experiment on RPMI-8226 leukemia. Besides, the growth in the experiment with OVCAR-8 ovarian was 90.5%; in the experiment with OVCAR-5 ovarian it was 94%; in the experiment with OVCAR-4 ovarian it was 80.1%; in the experiment with SK-OV-3 ovarian, 94.9%; in the experiment with IGROV1 ovarian, 83.2%; with OVCAR-3 ovarian it was 98.4%. The growth in the experiment on HS 578T breast is 91.1%; with NCI/ADR-RES ovarian, 82.9%.
`O=CNc1ccc2c(c1)Cc1cccc(NC=O)c1-2`: the growth was 106% in the experiment with SK-MEL-2 melanoma; 80.4% in the experiment on EKVX NSCLC; 95.8% with SN12C renal; 78.8% in the experiment on UO-31 renal; 98.7% in the experiment on TK-10 renal; 85.8% in the experiment with ACHN renal. Also, the growth with CAKI-1 renal is 93%; with A498 renal, 105%; in the experiment with CCRF-CEM leukemia, 107%; in the experiment on MOLT-4 leukemia it was 75%; in the experiment on SR leukemia, 108%; with RPMI-8226 leukemia, 103%. For the same compound, the growth in the experiment with OVCAR-8 ovarian is 99.5%; with OVCAR-5 ovarian, 89.6%; in the experiment on OVCAR-4 ovarian it was 112%; in the experiment with SK-OV-3 ovarian it was 104%; in the experiment with IGROV1 ovarian, 103%; in the experiment with OVCAR-3 ovarian, 90.2%. Besides, the growth with HS 578T breast is 97.1%; with NCI/ADR-RES ovarian, 99.7%.
For the compound `O=C(Oc1cccnc1)c1ccsc1Nc1ccnc(C(F)(F)F)c1`, the growth was 72.6% in the experiment with SK-MEL-2 melanoma; 110% with EKVX NSCLC; 55.2% in the experiment on SN12C renal; 91.6% in the experiment on UO-31 renal; 94.8% with TK-10 renal; 107% in the experiment on ACHN renal. Also, the growth with CAKI-1 renal was 72.7%; with A498 renal, 104%; with CCRF-CEM leukemia, 23.7%; in the experiment with MOLT-4 leukemia it was 8.64% (active); in the experiment with SR leukemia, 17.6%; in the experiment on RPMI-8226 leukemia, 27.6%. The growth is 84% in the experiment with OVCAR-8 ovarian; 102% in the experiment on OVCAR-5 ovarian; 60.2% in the experiment with OVCAR-4 ovarian; 88.2% in the experiment on SK-OV-3 ovarian; 35.9% in the experiment with IGROV1 ovarian; 100% with OVCAR-3 ovarian. For the same compound, the values for the growth in the experiment with HS 578T breast and with NCI/ADR-RES ovarian were 109% and 60.4%, respectively.
As for `NS(=O)(=O)c1ccc(CN=C2NC(=O)S/C2=C\c2ccc(Br)cc2)cc1`, the growth is 102% in the experiment on SK-MEL-2 melanoma; 103% in the experiment with EKVX NSCLC; 97.1% in the experiment with SN12C renal; 88.8% in the experiment with UO-31 renal; 108% with TK-10 renal; 102% in the experiment on ACHN renal. The growth with CAKI-1 renal is 100%; in the experiment on A498 renal, 102%; with CCRF-CEM leukemia, 95%; with MOLT-4 leukemia, 99.3%; in the experiment with SR leukemia, 119%; in the experiment with RPMI-8226 leukemia, 99.8%. In addition, the growth with OVCAR-8 ovarian was 106%; in the experiment on OVCAR-5 ovarian, 94.1%; in the experiment with OVCAR-4 ovarian, 112%; with SK-OV-3 ovarian, 94.3%; with IGROV1 ovarian it was 96.9%; in the experiment with OVCAR-3 ovarian, 106%. In addition, the figures for the growth in the experiment with HS 578T breast and in the experiment with NCI/ADR-RES ovarian were 97.6% and 105%, respectively.
Turning to `COc1cc2c(cc1-c1c(C)noc1C)ncc1nc(C3CCOCC3)n([C@@H](C)COC(F)F)c12`, the growth was 76.4% with SK-MEL-2 melanoma; 55.8% in the experiment with EKVX NSCLC; 66.5% with SN12C renal; -38.3% (active) with UO-31 renal; 26.6% in the experiment on TK-10 renal; 36.9% with ACHN renal. For the same compound, the growth is -11.1% (active) in the experiment with CAKI-1 renal; -6.79% (active) with A498 renal; 55.6% with CCRF-CEM leukemia; 48% with MOLT-4 leukemia; 28.5% with SR leukemia; 18.4% in the experiment on RPMI-8226 leukemia. Moreover, the growth in the experiment on OVCAR-8 ovarian is 45%; in the experiment with OVCAR-5 ovarian it was 65.2%; in the experiment with OVCAR-4 ovarian it was 46.4%; in the experiment with SK-OV-3 ovarian, 2.74% (active); in the experiment on IGROV1 ovarian it was 67%; with OVCAR-3 ovarian, 42.3%. The growth is 8.31% (active) in the experiment with HS 578T breast and 50.6% with NCI/ADR-RES ovarian.
With `CCOC(=O)n1cc(-c2nonc2-c2cn(C)c3ncccc23)c2ccccc21`, the growth in the experiment with SK-MEL-2 melanoma is 90.1%; with EKVX NSCLC, 61.2%; in the experiment with SN12C renal, 87.1%; with UO-31 renal it was 58.4%; in the experiment with TK-10 renal, 98.3%; with ACHN renal, 80.1%. The growth with CAKI-1 renal was 58.1%; in the experiment on A498 renal it was 99%; in the experiment with CCRF-CEM leukemia it was 86.6%; with MOLT-4 leukemia it was 69.8%; in the experiment with SR leukemia it was 60.5%; in the experiment with RPMI-8226 leukemia it was 77.9%. The growth with OVCAR-8 ovarian is 92.6%; in the experiment on OVCAR-5 ovarian, 94.2%; in the experiment with OVCAR-4 ovarian, 71.3%; in the experiment with SK-OV-3 ovarian, 77.6%; in the experiment on IGROV1 ovarian, 54.2%; with OVCAR-3 ovarian it was 85.6%. Also, the growth with HS 578T breast was 77.7%; with NCI/ADR-RES ovarian, 73.1%.
`C#CCOc1ccc2ncnc(N3CCC(NC(=O)CCl)CC3)c2c1`: the growth in the experiment on SK-MEL-2 melanoma is 69.6% [8.25 µM]; in the experiment with EKVX NSCLC, 72.7% [8.25 µM]; in the experiment on SN12C renal, 63.6% [8.25 µM]; in the experiment on UO-31 renal, 40.6% [8.25 µM]; in the experiment with TK-10 renal, 69% [8.25 µM]; with ACHN renal, 57.6% [8.25 µM]. In addition, the growth is 71.4% [8.25 µM] with CAKI-1 renal; 29.9% [8.25 µM] in the experiment on A498 renal; 39.8% [8.25 µM] in the experiment on CCRF-CEM leukemia; 40.9% [8.25 µM] in the experiment with MOLT-4 leukemia; 62.6% [8.25 µM] in the experiment with SR leukemia; 44.4% [8.25 µM] with RPMI-8226 leukemia. Also, the growth in the experiment with OVCAR-8 ovarian was 76.3% [8.25 µM]; in the experiment with OVCAR-5 ovarian, 100% [8.25 µM]; in the experiment with OVCAR-4 ovarian it was 36.5% [8.25 µM]; in the experiment on SK-OV-3 ovarian, 69.6% [8.25 µM]; in the experiment with IGROV1 ovarian it was 51.4% [8.25 µM]; in the experiment on OVCAR-3 ovarian, 68.2% [8.25 µM]. The values for the growth in the experiment on HS 578T breast and in the experiment on NCI/ADR-RES ovarian were 46.7% [8.25 µM] and 88.2% [8.25 µM], respectively.
As for `Cc1ccccc1COc1ccc(-c2onc(C)c2-c2ccc(Cl)cc2)cc1`, the growth in the experiment with SK-MEL-2 melanoma was 37.1%; with EKVX NSCLC, 75.1%; with SN12C renal, 68.3%; in the experiment with UO-31 renal, 72.4%; in the experiment on TK-10 renal, 84.3%; in the experiment with ACHN renal it was 67%. Moreover, the growth is 48.7% with CAKI-1 renal; 38.6% with A498 renal; 38.2% in the experiment on CCRF-CEM leukemia; 32.8% in the experiment on MOLT-4 leukemia; 34% in the experiment on SR leukemia; 81% in the experiment on RPMI-8226 leukemia. Further, the growth in the experiment with OVCAR-8 ovarian is 75.8%; in the experiment with OVCAR-5 ovarian it was 87.6%; with OVCAR-4 ovarian it was 82.7%; in the experiment on SK-OV-3 ovarian it was 59.5%; in the experiment on IGROV1 ovarian it was 52.5%; in the experiment with OVCAR-3 ovarian, 20.7%. The growth was 59.4% with HS 578T breast and 39.2% in the experiment on NCI/ADR-RES ovarian.
